Among all 5,500 compounds or so, about 2,000 (36%) were called active. Another 18% or so got no clear call; they are omitted. Cut-off read from the data, not from the text of the source: active = normalized growth mostly below about 0.91 (no sharp cut-off); inconclusive = no clear call, values can overlap the other calls; inactive = mostly above about 0.92. Some of the results follow.
Assay: chemical genetic growth profiling, strain panel (AID 1159580);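 note: tested at 20 µM; growth read once vehicle control cultures reached saturation at 30 °C; 1 = growth at the plate median or of vehicle wells; lower values mean less growth of the strain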
Conditions: S. cerevisiae deletion strains, growth OD

Measured: normalized growth

C=C1C(=O)OC2CC1C(OC(C)=O)C/C(C)=C/CC/C(C)=C/CC[C@]2(C)O (stereo partly specified)
inactive: locus YAL013W, strain DEP1, hits give low values 0.999 | locus YAL021C, strain ccr4, hits give low values 0.964 | locus YAL026C, strain drs2, hits give low values 0.987 | locus YAL030W, strain snc1, hits give low values 0.984 | locus YBL061C, strain skt5, hits give low values 1.01 | locus YBR009C, strain hhf1, hits give low values 1.01 | locus YBR021W, strain FUR4, hits give low values 1.03 | locus YBR023C, strain chs3, hits give low values 1.01 | locus YBR171W, strain sec66, hits give low values 0.994 | locus YBR229C, strain ROT2, hits give low values 1.02 | locus YBR231C, strain swc5, hits give low values 1.01 | locus YBR279W, strain paf1, hits give low values 0.996 | locus YCL011C, strain gbp2, hits give low values 1 | locus YCL016C, strain dcc1, hits give low values 1 | locus YCL029C, strain bik1, hits give low values 1.02 | locus YCL061C, strain MRC1, hits give low values 0.993 | locus YCL069W, strain vba3, hits give low values 0.987 | locus YCR088W, strain abp1, hits give low values 0.991 | locus YDL005C, strain med2, hits give low values 0.992 | locus YDL035C, strain GPR1, hits give low values 1.01 | locus YDL040C, strain nat1, hits give low values 0.981 | locus YDL074C, strain BRE1, hits give low values 1 | locus YDL101C, strain DUN1, hits give low values 1.01 | locus YDL185W, strain tfp1, hits give low values 1.02 | locus YDL192W, strain arf1, hits give low values 1 | locus YDR001C, strain nth1, hits give low values 0.982 | locus YDR069C, strain doa4, hits give low values 1.01 | locus YDR101C, strain arx1, hits give low values 1.03 | locus YDR137W, strain rgp1, hits give low values 0.935 | locus YDR150W, strain NUM1, hits give low values 1 | locus YDR159W, strain sac3, hits give low values 1.03 | locus YDR162C, strain NBP2, hits give low values 1.02 | locus YDR195W, strain ref2 1.02 | locus YDR297W, strain sur2, hits give low values 0.997 | locus YDR318W, strain mcm21, hits give low values 1 | locus YDR334W, strain swr1, hits give low values 1.01 | locus YDR335W, strain msn5, hits give low values 0.985 | locus YDR388W, hits give low values 1.01 | locus YDR392W, strain spt3, hits give low values 0.977 | locus YDR502C, strain sam2, hits give low values 1.03 | locus YEL003W, strain gim4, hits give low values 1.01 | locus YEL037C, strain rad23, hits give low values 0.99 | locus YEL061C, strain CIN8 (second series), hits give low values 0.994 | locus YEL061C, strain CIN8, hits give low values 1.02 | locus YER015W, strain faa2, hits give low values 1 | locus YER016W, strain bim1, hits give low values 0.992 | locus YER110C, hits give low values 1.02 | locus YER111C, strain swi4, hits give low values 0.995 | locus YER155C, strain BEM2 (second series), hits give low values 1.03 | locus YER155C, strain BEM2, hits give low values 1 | locus YER167W, strain BCK2, hits give low values 1.01 | locus YFR010W, strain ubp6, hits give low values 0.995 | locus YGL078C, strain dbp3, hits give low values 1.01 | locus YGL086W, strain mad1, hits give low values 1.02 | locus YGL167C, strain pmr1, hits give low values 0.988 | locus YGL173C, strain kem1, hits give low values 1.01 | locus YGL227W, strain vid30, hits give low values 0.989 | locus YGL240W, strain doc1, hits give low values 1.02 | locus YGL248W, strain PDE1, hits give low values 1.02 | locus YGL253W, strain hxk2, hits give low values 0.923 | locus YGR135W, strain pre9, hits give low values 1 | locus YGR252W, strain gcn5, hits give low values 1.01 | locus YHR013C, strain ard1, hits give low values 0.979 | locus YHR027C, strain rpn1, hits give low values 0.99 | locus YHR030C, strain SLT2, hits give low values 1.02 | locus YHR079C, strain IRE1 (second series), hits give low values 1.01 | locus YHR094C, strain hxt1, hits give low values 1.01 | locus YHR129C, strain ARP1, hits give low values 1.01 | locus YHR142W, strain chs7, hits give low values 1.01 | locus YHR200W, strain rpn10, hits give low values 1.02 | locus YIL066C, strain RNR3, hits give low values 1.01 | locus YIL073C, strain SPO22, hits give low values 0.983 | locus YIL125W, strain kgd1, hits give low values 1.01 | locus YIR030C, strain dcg1, hits give low values 1.01 | locus YJL092W, strain hpr5, hits give low values 0.988 | locus YJL095W, strain BCK1 (second series), hits give low values 0.998 | locus YJL095W, strain BCK1, hits give low values 1 | locus YJL115W, strain asf1, hits give low values 0.982 | locus YJL129C, strain trk1, hits give low values 1.01 | locus YJL134W, strain LCB3, hits give low values 1 | locus YJL154C, strain vps35, hits give low values 0.982 | locus YJL164C, strain tpk1, hits give low values 0.981 | locus YJL166W, strain qcr8, hits give low values 1 | locus YJL168C, strain set2, hits give low values 1.03 | locus YJL187C, strain SWE1 (second series), hits give low values 1.01 | locus YJL187C, strain SWE1, hits give low values 0.978

Reference: PubChem BioAssay AID1159580 (chemical genetic matrix, 2015)
